Source: PubChem (several laboratories)
Most compounds without a hit are left out; they make up all but 4.8% or so of the library.
NF-kB neuron act: raises NF-kB expression in human neuronal cells; AID 1239; hit rate 1.6% among 190,000; fold change at 12.5 µM; NF-kB reporter expression; active compounds read high; in the data active means fold change above about 3.3
STAT1 activator: STAT1 signaling activation | NIH 3T3 STAT1-luciferase reporter, IFN-gamma, luminescence; 100% = IFN-gamma alone, no compound | hit rate 2.6% among 200,000 | activation (% of control), % at 5.5 µM | AID 932;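 active means activation above the screen-wide mean activation plus 3 SD, cut at about 130% in these data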;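 further: raw ratio to IFN-gamma control signal so 100% means no change and 0% no light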
APP 5'UTR act: activates APP 5'UTR luciferase reporter; SH-SY5Y APP 5'UTR luciferase reporter, luminescence; zero percent = DMSO vehicle wells; activation, % at 2 µM; hit rate 1% among 190,000; AID 1276;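 active means activation above a set limit, based on mean plus 3 SD of controls, cut at about 140% in these data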
Hsp70 activator: Hsp70 transcriptional activation, primary screen; HeLa Hsp70 promoter luciferase reporter, luminescence; scaled: vehicle 0, proteasome-inhibitor control 100%; activation, % at 10 µM; hit rate 0.04% among 200,000; AID 1203;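 active means activation above the mean across all tested compounds plus 3 SD, cutoff set per campaign, cut at about 5.5% in these data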;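 further: 100% = MG132 at 30 µM as the positive control and 0% = DMSO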
APP 5UTR inh: APP translation inhibition | SH-SY5Y APP 5'UTR-luciferase reporter, luminescence | inhibition, % at 2 µM | hit rate 0.82% among 190,000;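 active means inhibition above a set limit, derived from the sample mean plus 3 SD, cut at about 45% in these data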
Wee1 stabilizer: human Wee1 degradation inhibition, primary screen. HeLa Luc-Wee1K328M stability, luciferase luminescence; 100% = proteasome inhibitor MG132 effect. hit rate 1.2% among 220,000. reporter increase, % at 5 µM;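 active means activation above the mean of all tested compounds plus 3 SD, set per screening run, cut at about 8.8% in these data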;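 further: cells exposed to compound for 20 h before luminescence read; 0% = DMSO alone and 100% = MG132 at 30 µM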
Target sequence (P30291 whole entry K328M): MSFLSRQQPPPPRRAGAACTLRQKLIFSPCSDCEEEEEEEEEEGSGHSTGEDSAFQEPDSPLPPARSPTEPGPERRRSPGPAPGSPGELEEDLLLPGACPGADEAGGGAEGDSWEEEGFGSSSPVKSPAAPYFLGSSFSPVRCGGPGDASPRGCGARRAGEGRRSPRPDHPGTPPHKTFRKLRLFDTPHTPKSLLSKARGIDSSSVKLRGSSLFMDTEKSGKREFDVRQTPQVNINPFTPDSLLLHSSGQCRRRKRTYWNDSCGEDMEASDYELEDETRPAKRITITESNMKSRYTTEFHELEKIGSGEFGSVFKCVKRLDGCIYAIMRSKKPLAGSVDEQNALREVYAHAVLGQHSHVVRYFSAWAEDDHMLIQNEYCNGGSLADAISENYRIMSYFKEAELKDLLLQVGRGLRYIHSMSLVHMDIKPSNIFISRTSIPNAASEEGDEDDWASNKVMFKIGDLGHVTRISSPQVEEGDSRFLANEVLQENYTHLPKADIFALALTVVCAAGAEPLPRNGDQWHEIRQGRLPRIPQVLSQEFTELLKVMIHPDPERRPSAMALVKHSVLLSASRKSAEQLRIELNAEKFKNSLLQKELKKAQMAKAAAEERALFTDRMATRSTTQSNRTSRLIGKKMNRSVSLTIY
* = called active by the depositor; · = no result shown.

SMILES	NF-kB neuron act	STAT1 activator	APP 5'UTR act	Hsp70 activator	APP 5UTR inh	Wee1 stabilizer
N#CC1=C(S)N(c2ccccc2)C(c2cccs2)NC1=O (centres undefined)	0.71	96	-5	0	5	-3
Clc1ccccc1-c1ncc2ccccn12	1.2	106	3	0	-3	8.9*
COc1ccc(C(=O)[C@H]2[C@H]3C(=O)N(c4ccc(C)cc4)C(=O)[C@H]3C3C=CC=NN32)cc1 (some centres undefined)	·	·	·	·	·	-1
CCC(CC)c1nnc(NC(=O)c2ccc3ccccc3n2)s1	4.9*	152*	95	0	-96	2
COCc1cc(C)n(CC(=O)N2CCCC2)c(=O)c1C#N	1	103	4	0	-4	3
CCC1=[N+](CC(=O)c2ccc(Br)cc2)CCn2c(C)ccc21	·	·	·	·	·	11*
COc1ccc(-c2cc(C(=O)NC(C)C)no2)cc1	3.7*	144*	106	0	-106	0
Cc1nn(C(C)(C)C)c(OC(=O)c2cccs2)c1S(=O)(=O)c1ccccc1	1.6	129*	2	0	-2	-3
Cc1ccc(NC(=O)CSc2nnc(-c3ccncc3)o2)cc1	1.1	104	9	0	-8	0
COCCn1c(C)cc(/C=C2/NC(=O)N(c3ccc(Cl)cc3)C2=O)c1C	1.2	98	-11	0	11	4
COc1cc(/C=N/Nc2nc3ccccc3s2)ccc1OC(=O)c1ccccc1F	12*	106	173*	0	-173	0
Cc1ccccc1Oc1nc2ccccn2c(=O)c1/C=C(\C#N)C(=O)Nc1c(C)n(C)n(-c2ccccc2)c1=O	4.6*	106	2	0	-2	-3
Clc1ccc(-n2nnc(-c3cccnc3Cl)n2)cn1	1.8	134*	48	1	-48	-2
O=c1c(Br)c(N2CCCC2)cnn1-c1ccccc1	2.7	143*	93	0	-93	3
COc1cccc2cc(-c3nc(-c4cccs4)cs3)c(=O)oc12	1.3	133*	105	0	-105	-2
CCN1CCN(CCc2nc3cc([N+](=O)[O-])ccc3n2C)CC1	·	·	·	·	·	9.3*
COc1ccc(-c2csc(Nc3ccc(C)cn3)n2)cc1OC	1.2	122	31	0	-31	-3
Fc1ccc(CSc2nc3ccccc3[nH]2)cc1	4.8*	129*	79	0	-79	5
Cc1ccc2sc(-c3ccc(NC(=O)/C=C\C(=O)O)cc3)nc2c1	5.4*	59	197*	0	-197	1
CC(C)N(CCO)C(=O)CCc1nnc(CCCc2ccccc2)o1	1.6	107	-11	0	11	2
CCc1nnc(NC(=O)c2cccc(S(=O)(=O)N3CCN(c4ccccc4)CC3)c2)s1	0.87	101	-10	-1	10	2
COc1ccc(C(=O)Nc2cc(OC)cc(OC)c2)cc1	2.5	132*	125	0	-125	0
O=C(COC(=O)c1c2c(nc3ccccc13)CCN(Cc1ccccc1)C2)Nc1c(F)cccc1F	0.31	102	-4	0	4	-2
COc1cc(/C=N/N(C)c2ccccc2)ccc1O	10*	140*	179*	0	-179	6
O=C1/C(=C/c2ccc(N3CCCC3)cc2)NC(=S)N1C1CC1	0.89	116	35	0	-35	2
SMILES	NF-kB neuron act	STAT1 activator	APP 5'UTR act	Hsp70 activator	APP 5UTR inh	Wee1 stabilizer
OCCN(CCO)CC(O)COc1ccc(C23CC4CC(CC(C4)C2)C3)cc1 (centres undefined)	0.3	88	-53	0	53*	0
O=C(Nc1ccc(Br)cc1)c1ccc(CSC2=NCCS2)cc1	1.3	121	54	0	-54	-2
COC(=O)C1=C(C)NC(=O)NC1c1ccc(N2CCC(c3ccccc3)=N2)cc1 (centres undefined)	1.1	99	4	0	-4	1
Cc1ccc(S(=O)(=O)N2CCN(C(=O)CC(C)(C)C)CC2)cc1	1.1	93	-22	0	22	9.8*
c1cncc(CN=C2Nc3ccccc3CS2)c1	1.3	115	-14	0	14	-2
COc1ccc(CCNC(=O)c2[nH]c(C)c(C(C)=O)c2C)cc1OC	1.1	99	-1	0	1	-3
COc1ccc(Nc2cc(C)c3ccccc3n2)cc1	2	132*	85	0	-85	2
Cc1cccc(C)c1Nc1nnc(SCc2cc([N+](=O)[O-])cc3c2OCOC3)s1	0.83	96	-48	0	48*	2
CC(C)(C)C(=O)Nc1cc2nn(-c3ccccc3)nc2cc1Cl	0.17	24	9	0	-8	-4
COC(=O)c1cnc(SCc2ccc(Cl)cc2)n1C	1.8	117	227*	0	-227	-2
Cc1cc(NC(=O)C2CCCO2)ccc1Br (centres undefined)	0.95	103	19	0	-19	-2
COc1cccc(/C=N/NC(=O)c2cc3cc([N+](=O)[O-])ccc3s2)c1O	1.1	108	-51	0	51*	6
CCCn1c(C)cc(C(=O)Cn2nnc3ccccc3c2=O)c1C	4.7*	126	159*	0	-159	3
COc1ccc(-n2nnnc2-c2cccc(OC)c2)cc1	2.6	105	-91	0	91*	3
Cc1ccc(NC(=O)c2ccccc2-c2ccccc2C(=O)O)cc1	1.1	104	-2	0	2	0
Oc1ccc2ccccc2c1CNc1cnc2ccccc2c1	1.1	97	·	0	·	0
Cc1ccc(S(=O)(=O)N2CCC(C(=O)O)CC2)cc1C(=O)O	1.2	96	-15	0	15	4
COc1ccc(C)cc1NC(=O)CSc1nnc(-c2ccc(Br)cc2)o1	1.1	95	6	0	-6	1
COc1ccc(CCNC(=O)CS(=O)(=O)c2cn(CC(=O)N3CCOCC3)c3ccccc23)cc1OC	1.1	99	15	0	-15	0
O=c1c(Br)c(N2CCCCC2)cnn1-c1ccccc1	3.9*	147*	166*	0	-167	-1
COc1cc(OC)c(C2=NOC(C(=O)NCc3cccs3)C2)cc1Cl (centres undefined)	0.83	101	-21	0	21	9.6*
NC(=S)n1[nH]c(-c2ccc([N+](=O)[O-])cc2)c(N=Nc2ccc(Cl)cc2)c1=O	0.57	73	-30	0	30	-2
COc1ccc(NC(=O)/C=C/c2ccccc2)c([N+](=O)[O-])c1	1.4	147*	76	0	-76	5
CCC(=O)N1CCN(c2ccnc3cc(Cl)ccc23)CC1	·	·	·	·	·	0
C[C@H](NC(N)=O)C(=O)Nc1ccc2c(c1)OCO2	·	·	·	·	·	0
CCC(C)NC(=O)Cn1c(COc2ccc(Cl)cc2Cl)nc2ccccc21 (centres undefined)	1.9	121	88	0	-88	-1
Cc1cc(C(=O)COC(=O)c2ccc(Br)o2)c(C)n1C	4*	135*	71	0	-70	0
